From publication PMC5540273 (PLoS ONE, 2017)

Assays:
Conditions in all cases: concentration: 1 μM, replicates: in singlicate; n = 1
TNNI3K = tested on: TNNI3K
TRKA = tested on: T1, TRKA
T1 construct: gene NTRK1

TRKB = tested on: TRKB
TRKC = tested on: T2, TRKC
T2 construct: gene NTRK3

TRPM6 = tested on: TRPM6
TSSK1B = tested on: TSSK1B
TSSK3 = tested on: TSSK3
TTK = tested on: TTK
TXK = tested on: TXK
[1] = tested on: TYK2(JH1domain-catalytic)
[2] = tested on: TYK2(JH2domain-pseudokinase)
TYRO3 = tested on: TYRO3
ULK1 = tested on: ULK1
ULK2 = tested on: ULK2
ULK3 = tested on: ULK3
VEGFR2 = tested on: T3, VEGFR2
T3 construct: gene KDR

VPS34 = tested on: T4, VPS34
T4 construct: gene PIK3C3

VRK2 = tested on: VRK2
WEE1 = tested on: WEE1
WEE2 = tested on: WEE2
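Note: KINOMEscan kinase panel screen.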

Compound | %Inh (TNNI3K) | %Inh (TRKA) | %Inh (TRKB) | %Inh (TRKC) | %Inh (TRPM6) | %Inh (TSSK1B) | %Inh (TSSK3) | %Inh (TTK) | %Inh (TXK) | %Inh [1] | %Inh [2] | %Inh (TYRO3) | %Inh (ULK1) | %Inh (ULK2) | %Inh (ULK3) | %Inh (VEGFR2) | %Inh (VPS34) | %Inh (VRK2) | %Inh (WEE1) | %Inh (WEE2)
Cc1ccc(-c2ccc3occ(-c4ccc(S(C)=O)cc4)c3c2)nn1 (stereo not shown) | 0% | 0% | 0% | 11% | 0% | 0% | 0% | 8% | 2% | 1% | 18% | 0% | 0% | 0% | 0% | 0% | 61% | 0% | 0% | 0%
CC(C)c1nc(-c2ccc(F)c(NS(=O)(=O)c3c(F)cccc3F)c2)c(-c2ccnc(Nc3ccc(N4CCOCC4)nc3)n2)s1 [GSK1804250] | 18% | 98% | 0% | 0% | 7% | 15% | 24% | 52% | 85% | 39% | 0% | 86% | 9% | 19% | 50% | 47% | 0% | 11% | 5% | 16%
CNc1nccc(-c2ccc3c(N)n[nH]c3c2)n1 [GSK2206003] | 0% | 52% | 23% | 3% | 0% | 0% | 21% | 37% | 11% | 46% | 89% | 0% | 42% | 41% | 9% | 31% | 15% | 18% | 9% | 7%
COc1cccc(NC(=O)NCCNc2ccnc(Nc3ccc(F)cc3)n2)c1 [GSK1379879] | 0% | 0% | 31% | 38% | 21% | 0% | 14% | 0% | 4% | 33% | 48% | 0% | 13% | 0% | 26% | 0% | 0% | 0% | 31% | 6%
O=C1NC(=O)C(c2ccccc2Cl)=C1Nc1cccc(Cl)c1 [SB-342409] | 98.7% | 0% | 0% | 9% | 13% | 100% | 8% | 0% | 33% | 12% | 29% | 0% | 36% | 0% | 24% | 0% | 0% | 12% | 0% | 6%
N#CC1(c2cccc(C(=O)Nc3cccc(Oc4ccc5nc(NC(=O)C6CC6)sc5n4)c3)c2)CC1 | 90.5% | 0% | 7% | 0% | 12% | 0% | 0% | 9% | 86% | 0% | 0% | 53% | 0% | 0% | 0% | 99.7% | 0% | 19% | 0% | 5%
Cc1ccc(O)cc1Nc1ccnc2ccc(C(C)(C)C)cc12 [GW856805] | 6% | 37% | 42% | 11% | 21% | 1% | 0% | 17% | 98.9% | 54% | 38% | 15% | 56% | 30% | 51% | 54% | 51% | 20% | 9% | 18%
Cc1cccc(Nc2nc(N[C@H]3CCCC[C@H]3N)ncc2C(N)=O)c1.Cl [GSK986310] | 31% | 99% | 55% | 22% | 0% | 64% | 33% | 36% | 0% | 70% | 19% | 21% | 72% | 80% | 43% | 0% | 56% | 0% | 41% | 8%
Cc1cc(-c2ccnc(Nc3cccc(C#N)c3)n2)cc(C)c1O [GSK1440913] | 25% | 78% | 9% | 39% | 0% | 5% | 7% | 54% | 35% | 60% | 99.4% | 23% | 1% | 0% | 54% | 6% | 70% | 3% | 0% | 2%
COc1cccc2c(-c3ccncc3)c(-c3ccc(F)cc3)nn12 [GW468513] | 6% | 17% | 11% | 0% | 9% | 49% | 21% | 0% | 6% | 25% | 67% | 0% | 3% | 0% | 0% | 0% | 10% | 12% | 4% | 0%
CN(C)c1ncnc2nc[nH]c12 [SKF-31736] | 0% | 0% | 0% | 28% | 30% | 0% | 4% | 0% | 0% | 0% | 26% | 0% | 14% | 42% | 21% | 5% | 47% | 38% | 0% | 0%
CCNc1nccc(-c2c(-c3ccc(F)cc3)ncn2C2CCN(C)CC2)n1 | 0% | 0% | 0% | 0% | 0% | 0% | 0% | 7% | 0% | 0% | 0% | 26% | 0% | 0% | 0% | 0% | 0% | 0% | 0% | 0%
O=C(Nc1n[nH]c2nc(-c3ccccc3)ccc12)C1CC1 [SB-708999] | 11% | 1% | 0% | 24% | 0% | 0% | 16% | 0% | 5% | 33% | 29% | 6% | 11% | 3% | 9% | 0% | 14% | 47% | 0% | 0%
Cl.Cl.NC(CNC(=O)c1cc(Br)c(-c2ccnc3[nH]ccc23)s1)c1ccccc1 (stereo not shown) [GSK1322949] | 0% | 100% | 91.6% | 85% | 0% | 7% | 34% | 38% | 0% | 71% | 38% | 0% | 49% | 0% | 8% | 30% | 59% | 67% | 18% | 0%
CCNC(=O)/C=C/c1n[nH]c2cc(Sc3ccccc3C(=O)NC)ccc12 | 22% | 34% | 0% | 0% | 0% | 19% | 13% | 0% | 0% | 0% | 0% | 0% | 10% | 36% | 1% | 99.9% | 0% | 14% | 14% | 0%
O=C(O)C(F)(F)F.O=c1[nH]ccc2nc(N[C@@H]3CCNC3)nc(Nc3ccc4c(c3)S(=O)(=O)CC4)c12 [GSK2181306] | 11% | 100% | 92.8% | 84% | 38% | 69% | 96.5% | 85% | 26% | 90.8% | 57% | 2% | 99.9% | 99.5% | 98.6% | 36% | 88% | 89% | 18% | 0%
O=C(Nc1n[nH]c2nc(-c3cccc(O)c3)ccc12)C1CC1 [SB-711805] | 0% | 4% | 19% | 24% | 3% | 0% | 0% | 14% | 0% | 18% | 0% | 0% | 0% | 10% | 7% | 16% | 23% | 0% | 0% | 0%
Nc1ncc(-c2ccc3nccc(-c4ccncc4)c3c2)cc1S(=O)(=O)N1CCCCC1 [GSK1693850] | 1% | 99% | 0% | 0% | 0% | 0% | 7% | 21% | 0% | 4% | 12% | 0% | 0% | 0% | 10% | 18% | 95.5% | 2% | 0% | 0%
Nc1ncc(-c2cn[nH]c2)c2scc(-c3ccc4c(c3)CCN4C(=O)Cc3ccccc3)c12 [GSK2593067] | 0% | 96.8% | 63% | 70% | 16% | 3% | 20% | 1% | 30% | 10% | 16% | 6% | 9% | 0% | 9% | 53% | 33% | 0% | 0% | 12%
CS(=O)(=O)c1cccc(CNc2nc(Nc3ccc4c(c3)CCC(=O)N4)ncc2C(F)(F)F)c1 | 0% | 98% | 92.9% | 73% | 0% | 0% | 0% | 99.6% | 0% | 89% | 0% | 0% | 69% | 70% | 66% | 68% | 0% | 0% | 0% | 0%
